Assay results published in PubChem BioAssay (Tox21).
Values joined by “and” are separate entries in the source; they are usually repeats but may differ in a detail not shown here. Equal values may be shown once. Records with an inconclusive call do not appear. Where a call stands in place of a potency, no number is given. Some structures have more than one record in an assay (separate samples or runs), and their calls can disagree. Active and inactive are the calls of the source. Unless noted, the call rests on the fitted dose curve; in most records, active means well fitted curve in the direction sought with a large enough effect in the repeat runs; inconclusive means weak or mixed curves; inactive means no such curve, though single readings can be large; an effect the other way counts as inactive or inconclusive.

Experiments:
[1] = qHTS assay to identify small molecule agonists of the hypoxia (HIF-1) signaling pathway - cell viability counter screen (AID 1224844; calls by dose curve; further: nearly all actives have a fitted effect of over 50% in size; further: potency means the concentration at half of the fitted maximal effect)
Method in brief: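 HRE-bla ME-180 cells, 2,000/well in 0.5% dialyzed FBS medium, treated 17 h at 37C with compounds. Viability read in the same wells as the bla reporter, by CellTiter-Glo luminescence after 30 min at room temperature.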

[2] = qHTS assay to identify small molecule agonists of H2AX (AID 1224845; active means well fitted activation curve with a large enough effect in the signal ratio in the repeat runs, not every such curve was filed as active; the % refers to the signal ratio)
Method in brief: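 Phospho-H2AX Ser139 measured by HTRF (ex 320 nm; em 665 and 620 nm) after 24 hr antibody incubation. Compounds, 15 concentrations, 0.76% DMSO, were applied to CHO-K1 cells for 3hr at 37C before lysis.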

[3] = qHTS assay to identify small molecule agonists of the hypoxia (HIF-1) signaling pathway (AID 1224846; active means well fitted activation curve with a large enough effect in the signal ratio in the repeat runs, not every such curve was filed as active; the % refers to the signal ratio)
Method in brief: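 HRE-bla ME-180 beta-lactamase reporter cells in medium with 0.5% dialyzed FBS, pre-incubated 5 h then exposed to compounds 17 h at 37C, 5% CO2; reporter induction read with CCF4-AM FRET substrate.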

[4] = qHTS assay to identify small molecule agonists of H2AX - cell viability counter screen (AID 1224847; calls by dose curve; further: nearly all actives have a fitted effect of over 30% in size; further: potency means the concentration at half of the fitted maximal effect)
Method in brief: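 Counter-screen for viability: CellTiter-Glo ATP luminescence read after 3 h compound treatment (15-point titration, 0.76% DMSO final) of CHO-K1 cells at 37C, with 30 min room-temperature reagent incubation.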

[5] = qHTS RealTime-Glo MT Cell Viability Assay in HepG2 cells - 24 hour (AID 1224867); further: nearly all actives have a fitted effect of over 50% in size; further: potency means the concentration at half of the fitted maximal effect
Method in brief: (§1)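 Luminescence read-out: viable HepG2 cells reduce a prosubstrate to a NanoLuc substrate, giving a signal proportional to live cell number. Reads taken at 0, 8, 16, 24, 32 and 40 h of compound exposure at 37 C.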

[6] = qHTS RealTime-Glo MT Cell Viability Assay in HEK293 cells - 32 hour (AID 1224868); further: nearly all actives have a fitted effect of over 50% in size; further: potency means the concentration at half of the fitted maximal effect
Method in brief: (§2)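 Nonlytic real-time viability readout: viable cells convert prosubstrate to NanoLuc substrate, giving luminescence proportional to live cell number. HEK293, 600 cells/well, compound added after 5 h, continuous culture at 37 C.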

[7] = A CellTox Green Cytotoxicity Assay to monitor cytotoxicity in HEK293 cells - 0 hour (AID 1224869); further: nearly all actives have a fitted effect of over 50% in size
Method in brief: (§3)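 HEK293 cells, 600/well, were preincubated 5 hours and then exposed to compounds at 37 C for up to 40 hours. A cell-impermeant cyanine dye staining dead-cell DNA was read by fluorescence at 0, 8, 16, 24, 32 and 40 h time points.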

[8] = qHTS RealTime-Glo MT Cell Viability Assay in HepG2 cells - 40 hour (AID 1224870); further: nearly all actives have a fitted effect of over 50% in size; further: potency means the concentration at half of the fitted maximal effect
Method in brief: (§4)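 Real-time viability: cells seeded at 600 per well together with NanoLuc and cell-permeant prosubstrate, compounds added after 5 h incubation. Luminescence tracked at 0, 8, 16, 24, 32 and 40 h of exposure.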

[9] = A CellTox Green Cytotoxicity Assay to monitor cytotoxicity in HEK293 cells - 40 hour (AID 1224871); further: nearly all actives have a fitted effect of over 45% in size; further: potency means the concentration at half of the fitted maximal effect
Method in brief: as §3

[10] = qHTS RealTime-Glo MT Cell Viability Assay in HEK293 cells - 16 hour (AID 1224872); further: nearly all actives have a fitted effect of over 50% in size; further: potency means the concentration at half of the fitted maximal effect
Method in brief: as §2

[11] = qHTS RealTime-Glo MT Cell Viability Assay in HepG2 cells - 8 hour (AID 1224873); further: nearly all actives have a fitted effect of over 55% in size; further: potency means the concentration at half of the fitted maximal effect
Method in brief: as §4

[12] = qHTS RealTime-Glo MT Cell Viability Assay in HEK293 cells - 40 hour (AID 1224874); details: RealTime-Glo luminescence; max response: stronger effect = lower value; further: nearly all actives have a fitted effect of over 50% in size; further: potency means the concentration at half of the fitted maximal effect
Method in brief: (§5)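 600 cells/well were plated with the nonlytic NanoLuc/prosubstrate reagent, pre-incubated 5 h, then given 23 nL of compound in DMSO. Incubation at 37 C for 40 h, with luminescence from viable-cell-reduced substrate read repeatedly from 0 h.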

[13] = A CellTox Green Cytotoxicity Assay to monitor cytotoxicity in HEK293 cells - 24 hour (AID 1224875); further: nearly all actives have a fitted effect of over 45% in size
Method in brief: as §3

[14] = qHTS RealTime-Glo MT Cell Viability Assay in HepG2 cells - 32 hour (AID 1224877); further: nearly all actives have a fitted effect of over 55% in size; further: potency means the concentration at half of the fitted maximal effect
Method in brief: as §1

[15] = A CellTox Green Cytotoxicity Assay to monitor cytotoxicity in HepG2 cells - 24 hour (AID 1224878); further: nearly all actives have a fitted effect of over 45% in size
Method in brief: (§6)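 HepG2 cells, 600/well, preincubated 5 h with CellTox Green dye, then exposed to Tox21 compounds in DMSO at 37 C for up to 40 h. Dead-cell DNA fluorescence read at the indicated time point.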

[16] = A CellTox Green Cytotoxicity Assay to monitor cytotoxicity in HepG2 cells - 40 hour (AID 1224879); further: nearly all actives have a fitted effect of over 40% in size
Method in brief: as §6

[17] = qHTS RealTime-Glo MT Cell Viability Assay in HEK293 cells - 0 hour (AID 1224880); further: nearly all actives have a fitted effect of over 45% in size; further: potency means the concentration at half of the fitted maximal effect
Method in brief: as §5

[18] = qHTS assay to identify small molecule antagonists of the estrogen related receptor (ERR) signaling pathway from Tox21 library (AID 1224848); further: nearly all actives have a fitted effect of over 50% in size; further: potency means the concentration at half of the fitted maximal effect
Method in brief: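 Reading was by luminescence 30 min after ONE-Glo addition. Before that, ERR cells at 2,000 per well had rested 6 h at 37 C/5% CO2 and then received pin-tooled compounds in DMSO for 18 h at 37 C.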

[19] = qHTS assay to identify small molecule agonists of the estrogen related receptor (ERR) signaling pathway from Tox21 library (AID 1224849; calls by dose curve; further: nearly all actives have a fitted effect of over 15% in size); details: ERR reporter cell line, ONE-Glo luciferase, 18 h
Method in brief: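 ERR reporter cells (NTP line) pre-incubated 6 hours at 37 C, then exposed to compounds for 18 hours at 37 C. ONE-Glo luciferase luminescence was read after 30 minutes at room temperature.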

[20] = A CellTox Green Cytotoxicity Assay to monitor cytotoxicity in HepG2 cells - 16 hour (AID 1224876); further: nearly all actives have a fitted effect of over 45% in size
Method in brief: as §6

[21] = at 92.4 µM (top of the series) unless noted

SMILES: NC(=O)CC[C@@H]1NC(=O)[C@H](Cc2ccccc2)NC(=O)[C@H](Cc2ccc(O)cc2)NC(=O)CCSSC[C@@H](C(=O)N2CCC[C@H]2C(=O)N[C@@H](CCCN=C(N)N)C(=O)NCC(N)=O)NC(=O)[C@H](CC(N)=O)NC1=O
- Potency [1]: inactive
- Potency [2]: inactive
- Potency [3]: inactive
- Potency [4]: inactive
- Potency [5]: inactive
- Potency [6]: inactive
- Potency [7]: inactive
- Potency [8]: inactive
- Potency [9]: inactive
- Potency [10]: inactive
- Potency [11]: inactive
- max response [12]: 0.946% (inactive)
- Potency [13]: inactive
- Potency [14]: inactive
- Potency [15]: inactive
- Potency [16]: inactive
- Potency [17]: inactive

SMILES: COC(=O)C1=C(C)NC(C)=C(C(=O)OCC(C)C)C1c1ccccc1[N+](=O)[O-] (stereo unspecified)
- Potency [1]: 49 µM (active)
- Potency [2]: inactive
- Potency [3]: inactive
- Potency [4]: 127 µM (active) and inactive
- Potency [18]: 12.2 µM (active) and 21.1 µM (active)
- activity change, positive = activation ([19]; at 42.5 µM (top of the series)): -46.2% (inactive)
- activity change, positive = activation ([19]; at 92.4 µM (top of the series)): -62.2% (inactive)
- Potency [5]: 49 µM (active)
- Potency [6]: 21.9 µM (active)
- Potency [7]: inactive
- Potency [8]: 49 µM (active) and inactive
- Potency [9]: 49 µM (active) and inactive
- Potency [10]: 38.9 µM (active)
- Potency [11]: 43.6 µM (active)
- Potency [12]: 19.5 µM (active) and 23.9 µM (active)
- Potency [13]: inactive
- Potency [20]: inactive
- Potency [14]: 49 µM (active)
- Potency [15]: inactive
- Potency [16]: inactive
- Potency [17]: 21.3 µM (active)

SMILES: CCCCCOC(=O)CCCC
- Potency [1]: inactive
- Potency [2]: inactive
- Potency [3]: inactive
- Potency [4]: inactive
- Potency [5]: inactive
- Potency [6]: inactive
- Potency [8]: inactive
- Potency [9]: inactive
- Potency [10]: inactive
- Potency [11]: inactive
- max response [12]: -0.909% (inactive)
- Potency [13]: inactive
- Potency [15]: inactive
- Potency [16]: inactive
- Potency [17]: inactive

SMILES: COc1cc(/C=C/C(=O)O[C@H]2CC[C@]34C[C@]35CC[C@]3(C)[C@@H]([C@H](C)CCC=C(C)C)CC[C@@]3(C)[C@@H]5CC[C@H]4C2(C)C)ccc1O
- Potency [1]: inactive
- Potency [2]: inactive
- Potency [3]: inactive
- Potency [4]: inactive
- Potency [18]: inactive
- activity change, positive = activation [19, 21]: -5.43% [at 42.5 µM] (inactive)
- Potency [5]: inactive
- Potency [6]: inactive
- Potency [7]: inactive
- Potency [8]: inactive
- Potency [9]: inactive
- Potency [10]: inactive
- Potency [11]: inactive
- max response [12]: 1.32% (inactive)
- Potency [13]: inactive
- Potency [20]: inactive
- Potency [14]: inactive
- Potency [15]: inactive
- Potency [16]: inactive
- Potency [17]: inactive

SMILES: COC(=O)c1cc(Cl)ccc1OC
- Potency [1]: inactive
- Potency [2]: inactive
- Potency [3]: inactive
- Potency [4]: inactive
- Potency [5]: inactive
- Potency [6]: inactive
- Potency [8]: inactive
- Potency [9]: inactive
- Potency [10]: inactive
- Potency [11]: inactive
- max response [12]: 6.18% (inactive)
- Potency [13]: inactive
- Potency [20]: inactive
- Potency [14]: inactive
- Potency [15]: inactive
- Potency [16]: inactive
- Potency [17]: inactive

SMILES: CCCC/C=C/CCCCO
- Potency [1]: inactive
- Potency [2]: inactive
- Potency [3]: inactive
- Potency [4]: inactive
- Potency [5]: inactive
- Potency [6]: inactive
- Potency [7]: inactive
- Potency [8]: inactive
- Potency [9]: inactive
- Potency [10]: inactive
- Potency [11]: inactive
- max response [12]: 5.87% (inactive)
- Potency [13]: inactive
- Potency [20]: inactive
- Potency [14]: inactive
- Potency [16]: inactive
- Potency [17]: inactive

SMILES: C=C(C)C(=O)OCC[N+](C)(C)C
- Potency [1]: inactive
- Potency [2]: inactive
- Potency [3]: inactive
- Potency [4]: inactive
- Potency [5]: inactive
- Potency [6]: inactive
- Potency [8]: inactive
- Potency [9]: inactive
- Potency [10]: inactive
- Potency [11]: inactive
- max response [12]: -0.113% (inactive)
- Potency [20]: inactive
- Potency [14]: inactive
- Potency [15]: inactive
- Potency [16]: inactive
- Potency [17]: inactive

SMILES: C1CCCC1
- Potency [1]: inactive
- Potency [2]: inactive
- Potency [3]: inactive
- Potency [4]: inactive
- Potency [18]: inactive
- activity change, positive = activation [19, 21]: 9.59% (inactive)
- Potency [5]: inactive
- Potency [6]: inactive
- Potency [7]: inactive
- Potency [8]: inactive
- Potency [9]: inactive
- Potency [10]: inactive
- Potency [11]: inactive
- max response [12]: -2.57% (inactive)
- Potency [13]: inactive
- Potency [20]: inactive
- Potency [14]: inactive
- Potency [15]: inactive
- Potency [16]: inactive
- Potency [17]: inactive

SMILES: C/C=C(\C)C(=O)OCc1ccccc1
- Potency [1]: inactive
- Potency [2]: inactive
- Potency [3]: inactive
- Potency [4]: inactive
- Potency [18]: inactive
- activity change, positive = activation [19, 21]: 5.16% (inactive)
- Potency [5]: inactive
- Potency [7]: inactive
- Potency [8]: inactive
- Potency [10]: inactive
- Potency [11]: inactive
- max response [12]: -2.09% (inactive)
- Potency [13]: inactive
- Potency [20]: inactive
- Potency [14]: inactive
- Potency [15]: inactive
- Potency [16]: inactive
- Potency [17]: inactive

SMILES: N#CC1(c2ccc(F)cc2)CCC(=O)CC1
- Potency [1]: inactive
- Potency [2]: inactive
- Potency [3]: inactive
- Potency [4]: inactive
- Potency [18]: inactive
- activity change, positive = activation [19, 21]: 6.11% [at 42.5 µM] (inactive)
- Potency [5]: inactive
- Potency [6]: inactive
- Potency [7]: inactive
- Potency [8]: inactive
- Potency [9]: inactive
- Potency [10]: inactive
- Potency [11]: inactive
- max response [12]: 6.72% (inactive)
- Potency [13]: inactive
- Potency [20]: inactive
- Potency [14]: inactive
- Potency [16]: inactive
- Potency [17]: inactive

SMILES: CN(C)c1ccc(SC#N)cc1
- Potency [1]: inactive
- Potency [2]: inactive
- Potency [3]: inactive
- Potency [4]: inactive
- Potency [5]: inactive
- Potency [6]: inactive
- Potency [7]: inactive
- Potency [8]: inactive
- Potency [9]: inactive
- Potency [10]: inactive
- Potency [11]: inactive
- max response [12]: 0.13% (inactive)
- Potency [13]: inactive
- Potency [15]: inactive
- Potency [16]: inactive
- Potency [17]: inactive

SMILES: COc1cccc(N)c1
- Potency [1]: inactive
- Potency [2]: inactive
- Potency [3]: inactive
- Potency [4]: inactive
- Potency [18]: inactive
- Potency [5]: inactive
- Potency [8]: inactive
- Potency [9]: inactive
- Potency [10]: inactive
- Potency [11]: inactive
- max response [12]: -1.08% (inactive)
- Potency [13]: inactive
- Potency [20]: inactive
- Potency [14]: inactive
- Potency [15]: inactive
- Potency [16]: inactive
- Potency [17]: inactive

SMILES: CCN(CCC#N)c1ccc(N=Nc2c(Cl)cc([N+](=O)[O-])cc2Cl)cc1
- Potency [1]: inactive
- Potency [2]: inactive
- Potency [3]: inactive
- Potency [4]: 56.6 µM (active)
- activity change, positive = activation [19, 21]: -27% (inactive)
- Potency [6]: inactive
- Potency [9]: inactive
- Potency [10]: inactive
- max response [12]: -15.8% (inactive)
- Potency [13]: inactive
- Potency [15]: inactive
- Potency [16]: inactive
- Potency [17]: inactive
